# Screens as filed in PubChem BioAssay.
# This is one part of a sample in which hits are shown more often than they occur.
# Pin1 inh – qHTS Assay to Find Inhibitors of Pin1. AID 504891, 2011. Potency, µM (titrated, usually from 115 µM), without a hit: at the top dose activity, negative = inhibition, actives largely listed as inhibitors. Pin1 FP peptide displacement, HiFluor488, 10 min. 390,000 compounds, 0.009% hits. Peptidyl-prolyl cis-trans isomerase NIMA-interacting 1 (Homo sapiens), Q13526; active means well fitted inhibition curve with a large enough effect in the polarisation, with a control signal flat, not every such curve was filed as active; inconclusive means small, poorly fitted or top-dose-only effect, or effect the other way, or a change in a side signal; inactive means no such curve, though single readings can be large or run the other way; the % refers to the polarisation; further: potency means the concentration at half of the fitted maximal effect
# Target sequence (Q13526 whole entry, looked up): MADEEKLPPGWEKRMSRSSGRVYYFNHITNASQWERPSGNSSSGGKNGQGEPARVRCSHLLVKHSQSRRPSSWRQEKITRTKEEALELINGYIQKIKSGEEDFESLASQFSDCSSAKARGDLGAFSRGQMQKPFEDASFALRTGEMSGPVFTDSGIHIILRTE
# PI4K2A inh – qHTS for small molecular inhibitors of PI4K2A; Phosphatidylinositol 4-kinase type 2-alpha (Homo sapiens), Q9BTU6; purified PI4K2A, ADP-Glo luminescence, 1 h; active compounds read low; activity change, negative = inhibition, % at 76.9 µM; 420,000 compounds, 0.13% hits; AID 1346378, 2018; in the data active means activity change below about -50%; inconclusive means mostly about -30% to -49%;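 further: -100% = wells without enzyme as full effect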
# Target sequence (Q9BTU6 whole entry, looked up): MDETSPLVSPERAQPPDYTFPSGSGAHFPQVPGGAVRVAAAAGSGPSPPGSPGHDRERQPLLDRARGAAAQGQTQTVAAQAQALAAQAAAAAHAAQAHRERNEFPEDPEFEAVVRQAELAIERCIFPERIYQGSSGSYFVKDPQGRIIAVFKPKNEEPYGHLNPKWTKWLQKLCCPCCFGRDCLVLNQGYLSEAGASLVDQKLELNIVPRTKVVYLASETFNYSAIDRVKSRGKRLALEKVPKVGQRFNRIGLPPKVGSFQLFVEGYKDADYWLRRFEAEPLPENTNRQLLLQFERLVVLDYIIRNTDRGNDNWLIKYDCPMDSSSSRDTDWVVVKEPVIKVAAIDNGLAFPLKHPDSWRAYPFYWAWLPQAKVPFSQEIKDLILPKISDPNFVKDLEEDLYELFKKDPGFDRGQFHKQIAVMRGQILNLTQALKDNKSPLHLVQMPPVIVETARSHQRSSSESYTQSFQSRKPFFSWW
#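 PI4K2A activity was measured by ADP-Glo luminescence: enzyme (4 ug/mL stock) and phosphatidylinositol (1.2 mM stock) in Tris pH 7.5/MgCl2/EGTA/Triton X-100 buffer were reacted with ATP (300 microM stock) for one hour at ambient temperature.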
# PGK inhibitor – qHTS Assay to Find Inhibitors of Phosphoglycerate Kinase; 380,000 compounds, 0.043% hits; Phosphoglycerate kinase, glycosomal (Trypanosoma brucei brucei), P07378; PGK/GAPDH coupled, Kinase-Glo luminescence, 60 min; Potency, µM (highest dose often 57.5 µM), for the others: at the top dose activity change, negative = inhibition, hits mostly inhibitors; AID 602233, 2012; further: potency means the concentration at half of the fitted maximal effect; nearly all actives have a fitted effect of over 60% in size
#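 Luminescent ATP detection (Kinase-Glo Plus) follows a 60-minute room-temperature incubation, with wells lacking PGK as controls. Buffer: 100 mM TEA (pH 7.6), 5 mM MgCl2, 0.01% Tween-20. Coupling enzyme GAPDH (100 nM final) supplies unstable 1,3-BPG in-well.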
# PI5P4Ka inh – qHTS for Inhibitors of phosphatidylinositol 5-phosphate 4-kinase (PI5P4K); Phosphatidylinositol 5-phosphate 4-kinase type-2 alpha (Homo sapiens), P48426; PI5P4Kalpha enzyme, ADP-Glo luminescence, 60 min; active compounds read low; max response, %; 330,000 compounds, 1.2% hits; AID 652105, 2013; active means max response of -50% or lower; inconclusive means between -30% and -50%; inactive means -30% or higher; further: value at the top dose of about 77 µM
#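 ADP-Glo luminescence end-point after a 60 min room-temperature kinase reaction. PI5P4Kalpha and substrate in HEPES pH 7.4 buffer with EGTA, 0.1% CHAPS and 5% DMSO; ATP at 5 microM final.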
# ADP-Glo counter – qHTS for Inhibitors of PI5P4K: ADP-Glo counter assay; shares compounds with PI5P4Ka inh; ADP-Glo detection counter-screen, luciferase luminescence, no enzyme; Potency, µM (doses to about 76.9 µM), for inactives: at the highest dose activity change, negative = inhibition, actives largely listed as inhibitors; 1,100 tested, under 10 active
# Starred values were filed as active, the others as inactive; i = inactive; ? = inconclusive; / = not tested or not shown; ! = a repeat was not active. Unless noted, the call rests on the fitted dose curve; in most records, active means well fitted curve in the direction sought with a large enough effect; inconclusive means small, poorly fitted or top-dose-only effect, or another doubt; inactive means no such curve, though single readings can be large; an effect the other way counts as inactive or inconclusive. Unless noted, on the % scale 0 is the no-effect control and ±100 the full control effect.
SMILES,Pin1 inh,PI4K2A inh,PGK inhibitor,PI5P4Ka inh,ADP-Glo counter
COc1ccc(OCC(=O)NCc2nc(-c3ccccc3)no2)cc1,26.0%,2.1,-8.5%,-57.6*,3.3%
COc1ccccc1NC(=O)Nc1nc(CC(=O)Nc2cc(F)ccc2F)cs1,69.0%,-3.2,-12.9%,-52.2*,2.8%
CCN(CC(=O)Nc1c(F)cccc1F)C(=O)c1cccc(-n2cccc2)c1,-4.0%,-11.1,?,-67.7*,-2.4%
CCCc1cc(=O)[nH]c(SCC(=O)Nc2sc3c(c2C#N)CCC(C)C3)n1 (centres undefined),?,-3.2,-4.6%,-54.4*,0.8%
CCOC(=O)c1cnc2cc(C)ccn2c1=O,8.9%,1.5,-4.5%,-19.7,-3.5%
Cc1nnc(SCC(=O)Nc2sc3c(c2C(N)=O)CCC(C)C3)[nH]c1=O (centres undefined),0.5%,-2.8,i,-53.6*,-8.0%
COc1ccccc1NC(=O)COC(=O)C1CCCC1,-2.7%,3.0,-3.9%,2.9,/
Cc1cc(NC(=O)CCCn2cc([N+](=O)[O-])cn2)n(Cc2ccc(F)cc2)n1,?,-3.0,-8.3%,-68.5*,-11.7%
O=C(Cc1ccc(Cl)cc1Cl)Nc1cccc(S(=O)(=O)Nc2ccccc2F)c1,0.0%,-3.9,-0.1%,-50.8*,-1.7%
N=C(N)c1ccc(OCCCOc2ccc(C(=N)N)cc2)cc1,/,-2.1,/,/,/
O=C(Cn1cc(CNC(=O)c2ccccc2)nn1)Nc1cc(C(F)(F)F)ccc1Cl,-1.7%,/,/,/,/
CCc1nn2c(=O)cc(-c3ccncc3)nc2s1,-1.1%,/,/,/,/
C[C@@H](O)[C@H]1C(=O)N2C(C(=O)O)=C(SCCN=CN)C[C@H]12,/,0.4,/,/,/
CCN1CCN(Cc2ccc(NC(=O)c3cc(NC(=O)c4cc5cccc(OC)c5o4)cc(OC)c3)cc2C(F)(F)F)CC1,24.4%,-5.8,1.0%,-61.5*!,7.0%
Cc1nnc(SCC(=O)N2N=C(c3ccc(Cl)cc3)CC2c2ccco2)[nH]c1=O (centres undefined),8.1%,-6.8,-12.5%,-63.6*,1.1%
CCC(C)c1nc2ccsc2c(N2CCOC2=O)c1-c1ccccc1 (centres undefined),2.0%,6.4,-13.2%,-53.6*,1.8%
Cc1ccc(-n2ncc3c(=O)[nH]c(SCC(=O)NCC4CCCO4)nc32)cc1 (centres undefined),-1.3%,-0.7,-7.6%,-1.2,/
COc1ccc(NC(=O)C(OC(=O)CNC(=O)c2ccccc2)c2ccccc2)cc1Cl (centres undefined),1.6%,/,/,/,/
Cc1cccc(Nc2nnc(SCC(=O)Nc3ccc(C(=O)O)cc3)s2)c1,-2.7%,-2.3,4.6%,-19.2,/
O=C(c1cc2nc(C3CC3)cc(C(F)F)n2n1)N1CCOCC1,0.2%,-3.3,-7.1%,-62.7*,-12.4%
CCc1ccc(N2CSC3=C(C#N)C(c4cccs4)CC(=O)N3C2)cc1 (centres undefined),18.8%,-16.7,-10.9%,-68.2*,-7.9%
N=C1/C(=C\c2ccc(-c3cc(Cl)cc(Cl)c3)o2)C(=O)N=C2SC=C(c3ccccc3)N12,18.4%,6.0,0.8%,?,/
O=C(c1cnn2c(C(F)F)cc(C3CC3)nc12)N1CCCC1,0.3%,-3.1,-3.2%,/,/
OCCCNc1cc(-c2ccnc(Nc3cccc(Cl)c3)n2)ccn1,-1.8%,-4.8,-7.9%,-51.4*,4.6%
O=C(NCc1ccco1)c1cc2ccc(O)cc2oc1=O,-6.9%,-76.4*,?,-80.7*,?
SMILES,Pin1 inh,PI4K2A inh,PGK inhibitor,PI5P4Ka inh,ADP-Glo counter
COCCNc1nc(NCc2ccc(C)cc2C)c2sccc2n1,/,2.7,/,-1.2,/
Cn1c(N)c(C(=O)Nc2cccc(Cl)c2)c(=O)n(C)c1=O,-2.6%,6.2,-3.2%,5.3,/
COc1cc(N/N=C/c2ccccc2O)ncn1,3.2%,-9.7,-9.3%,-23.4,/
CC(C)(C)OC(=O)NCc1nnc(C(C(=O)OCc2ccccc2)c2ccccc2)s1 (centres undefined),1.5%,/,/,/,/
COc1ccc(NC(=O)C2CCCN(S(=O)(=O)c3cccnc3)C2)cc1OC (centres undefined),-6.1%,6.2,i,-2.3,/
N#Cc1c(SCC(=O)Nc2nncs2)sc2c(O)cc(=O)[nH]c12,?,22.6,?,-76.5*,1.0%
O=C(Nc1nc(-c2ccco2)c(-c2ccco2)s1)c1cnccn1,?,-26.0,-14.4%,-67.2*,-9.6%
CC1=NN(c2ccc(Br)cc2)C(=O)/C1=C/c1ccc(-c2ccccc2C(=O)O)o1,/,-50.2*,-15.7%,3.4,/
Cc1ccccc1Nc1nc(C#N)nc(NC2CCCC2)n1,5.2%,/,/,/,/
COc1cccc(CNc2nc(NC(C)C)nc3ccsc23)c1,/,-4.3,/,/,2.3%
Cc1ccc([N+](=O)[O-])cc1Nc1nc(N2CCOCC2)nc(N2CCOCC2)n1,-4.6%,3.1,-14.1%,-74.2*,-3.1%
COc1ccc(Nc2nc(N)c(C(=O)c3ccc(F)cc3)s2)cc1,-2.7%,-1.8,-7.2%,-53.9*,0.9%
Cc1cc(N2C(=O)C(O)=C(C(=O)c3cc4ccccc4o3)C2c2ccc(Br)cc2)no1 (centres undefined),-14.2%,3.2,8.8%,-66.6*,/
CCOc1ccccc1N1CCN(CC(=O)Nc2ccccc2C(=O)NC2CC2)CC1,-8.2%,4.6,5.9%,-3.3,/
CC(=O)NC12CC3CC(C1)CC(C(=O)OCC(=O)Nc1ncc(Cl)c(C)c1Cl)(C3)C2,?,-3.5,-0.6%,-52.0*,4.9%
O=C(O)c1ccc(-c2nc(-c3ccccc3)cs2)cc1,5.8%,-8.6,-0.2%,-29.8,/
O=C(Nc1ccccc1C(=O)O)c1ccccc1,?,-3.7,/,/,/
O=C(CSc1ccccc1)Nc1nnc(COc2ccc(Cl)cc2)s1,9.9%,-4.5,i,-53.5*,-7.4%
CCCCN(C(=O)c1cccc(-n2cccc2)c1)c1c(N)n(CCC)c(=O)[nH]c1=O,-8.8%,-0.2,-25.6%,-60.9*,1.9%
CCCCN(C(=O)c1cccc(-n2cccc2)c1)c1c(N)n(CCCC)c(=O)[nH]c1=O,?,-21.7,-9.5%,?,/
CCNc1nc(C#N)nc(N2CCOCC2)n1,6.3%,/,/,/,/
N#Cc1c(C#N)c(SSc2c(C#N)c(C#N)c(N)n2-c2ccccc2)n(-c2ccccc2)c1N,-0.4%,1.4,0.6%,-81.2*,/
